The values that follow come from PubChem BioAssay (Tox21).

Inconclusive results are not listed. Unmarked numbers belong to inactive results. Calls of active or inactive are those of the source. Unless noted, calls follow the shape of the dose curve; as a rule, active = well fitted curve in the direction sought with a large enough effect in the repeat runs; inconclusive = weak or mixed curves; inactive = no such curve, though single readings can be large; an effect the other way counts as inactive or inconclusive.

Assay [1] in a line: qHTS assay to identify small molecule antagonists of the vitamin D receptor (VDR) signaling pathway - cell viability counter screen (AID 743225). Also: % is scaled to controls: 0 for no effect and ±100 for the full control effect; nearly all actives have a fitted effect of over 50% in size. The essentials: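 Compounds were pinned onto VDR-bla HEK 293T cells together with 1-alpha,25-dihydroxyvitamin D3 at 3 nM final. After 16 h at 37C and 5% CO2 plus the reporter readout, cell viability was measured by CellTiter-Glo luminescence (30 min, room temperature).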
In general terms: In qHTS, concentration-response curves come from the screen itself.

Assay [2] can be described thus: qHTS assay to identify small molecule agonists of the NFkB signaling pathway - cell viability counter screen (AID 1159515; calls by dose curve; also: series mostly up to about 61 µM; % is scaled to controls: 0 for no effect and ±100 for the full control effect; nearly all actives have a fitted effect of over 55% in size). The essentials: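 Viability in NFkB-bla ME-180 cells was measured by CellTiter-Glo luminescence, 30 min room temperature, in wells already treated 5 hr with compounds and read for reporter FRET.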
Assay [3] in a line: qHTS assay to identify small molecule agonists of the endoplasmic reticulum stress response signaling pathway (AID 1159516; active = well fitted activation curve with a large enough effect in the signal ratio in the repeat runs, not every such curve was filed as active; the % refers to the signal ratio; also: % is scaled to controls: 0 for no effect and ±100 for the full control effect). The essentials: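 ER stress element reporter (bla) in HeLa. 1,500 cells/well, overnight attachment; 5 hr compound; 2 hr RT substrate; dual-emission fluorescence.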
Assay [4] can be described thus: qHTS assay to identify small molecule agonists of the endoplasmic reticulum stress response signaling pathway - cell viability counter screen (AID 1159517; calls by dose curve;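 also: HeLa cells carrying an ER stress response element beta-lactamase reporter; series mostly up to about 61 µM; % is scaled to controls: 0 for no effect and ±100 for the full control effect; nearly all actives have a fitted effect of over 50% in size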). The essentials:
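CellTiter-Glo was added to wells already read for beta-lactamase FRET, and luminescence was recorded 30 min later. Cells: ESRE-bla HeLa, 1,500 per well, compound exposure 5 hr at 37 C.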

A short description of assay [5]: qHTS assay to identify small molecule antagonists of the retinoid-related orphan receptor gamma (ROR-gamma) signaling pathway - cell viability counter screen (AID 1159520). Also: % is scaled to controls: 0 for no effect and ±100 for the full control effect; nearly all actives have a fitted effect of over 50% in size. The essentials: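 Tet-on ROR gamma CHO cells (1,000/well) were plated 4 hr, given compounds in DMSO for 2 hr at 37 C, then induced with 1 uM final doxycycline for 16 hr. Viability was read as ATP by CellTiter-Glo luminescence after 30 min.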

Assay [6] in a line: qHTS assay to identify small molecule agonists of the AP-1 signaling pathway - cell viability counter screen (AID 1159525; calls by dose curve; also: nearly all actives have a fitted effect of over 55% in size). A digest of the protocol: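 ME-180 AP-1-bla, 2500 cells/well, Opti-MEM + 0.5% dialyzed FBS; overnight 37 °C; cpd 15-pt titration, 5 h 37 °C; CellTiter-Glo 30 min RT; luminescence read; normalised to TOAB and DMSO controls.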
Assay [7] is described as follows: qHTS assay to identify small molecule agonists of the AP-1 signaling pathway (AID 1159526; calls by dose curve; also: % is scaled to controls: 0 for no effect and ±100 for the full control effect).
Assay [8] has as its target Retinoic acid receptor RXR-alpha (Homo sapiens) (UniProt P19793). The assay is described as follows: qHTS assay to identify small molecule agonists of the RXR signaling pathway (AID 1159527; calls by dose curve; also: % is scaled to controls: 0 for no effect and ±100 for the full control effect; nearly all actives have a fitted effect of over 35% in size). The essentials:
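Using 9-cis retinoic acid as the reference agonist, chemicals were tested in HEK 293T cells […] for 16 hr; substrate loading lasted 2 hr at room temperature.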

The nature of assay [9]: qHTS assay to identify small molecule agonists of the RXR signaling pathway - cell viability counter screen (AID 1159529). Also: nearly all actives have a fitted effect of over 50% in size. Also: potency is read from the fitted curve at half-maximal effect. The essentials:
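Compounds dissolved in DMSO were pinned onto HEK 293T cells carrying a beta-lactamase reporter under RXR-alpha control and incubated 16 hr. Cytotoxicity was then quantified by CellTiter-Glo luminescence.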

Assay [10] is described as follows: qHTS assay to identify small molecule antagonists of the retinoid acid receptor (RAR) signaling pathway - cell viability counter screen (AID 1159551). Also: % is scaled to controls: 0 for no effect and ±100 for the full control effect; nearly all actives have a fitted effect of over 35% in size. The essentials:
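Following overnight attachment, C3RL4 reporter cells received DMSO-dissolved compounds and then retinol (1 uM final). Six hours later at 37 C, ATP content was measured by CellTiter-Glo luminescence.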

Assay [11] is described as follows: qHTS assay to identify small molecule antagonists of the estrogen related receptor (ERR) signaling pathway from Tox21 library - cell viability counter screen (AID 1224834). Also: % is scaled to controls: 0 for no effect and ±100 for the full control effect; nearly all actives have a fitted effect of over 30% in size. The essentials: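 Viability readout (CellTiter-Fluor fluorescence, 30 min at 37 C) multiplexed with the ERR assay; cells treated 17.5 h at 37 C with compounds delivered in DMSO.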
Assay [12] in a line: qHTS assay to identify small molecule antagonists of the estrogen related receptor (ERR) signaling pathway - cell viability counter screen (AID 1224818). Also: series mostly up to about 46 µM; % is scaled to controls: 0 for no effect and ±100 for the full control effect. The essentials: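 Here, ERR cells are plated at 2,000 cells per well, allowed 6 h to attach, and treated with compounds in DMSO for 17.5 h at 37 C. CellTiter-Fluor is then added and fluorescence read after 30 min.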
A short description of assay [13]: qHTS assay to identify small molecule antagonists of the estrogen related receptor (ERR) signaling pathway (AID 1224819). A digest of the protocol:
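LOPAC library screened for antagonism as reduced One-Glo luminescence in ERR reporter cells (2,000/well). Compounds were added after 6 h pre-incubation and left 18 h at 37C; reading followed a 30 min room-temperature reagent step.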

Assay [14] can be described thus: qHTS assay to identify small molecule agonists of the estrogen related receptor (ERR) signaling pathway (AID 1224820). Also: % is scaled to controls: 0 for no effect and ±100 for the full control effect. A digest of the protocol: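 ERR reporter cell line (from NTP), 2,000 cells/well, incubated 6 h before compound addition, then 18 h at 37 C. Luminescence measured 30 min after One-Glo reagent at room temperature.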
For assay [15], the system named is estrogen-related receptor alpha (ERRalpha) with PGC-1alpha coactivator, human. The assay is described as follows: qHTS assay to identify small molecule antagonists of the estrogen related receptor signaling pathway with the pleiotropic PPARgamma coactivator (PGC) (AID 1224821; calls by dose curve). A digest of the protocol:
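PGC/ERR reporter cell line, plated 6 h before compound addition, then exposed 18 h at 37 °C. Luciferase activity read by luminescence 30 min after One-Glo addition; decrease indicates antagonism.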

The nature of assay [16]: qHTS assay to identify small molecule antagonists of the estrogen related receptor signaling pathway with the pleiotropic PPARgamma coactivator (PGC) cell viability counter screen (AID 1224822). The essentials: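 qHTS format, DMSO compound stocks pin-transferred onto PGC/ERR cells 6 h after plating; 17.5 h exposure at 37 C, then CellTiter-Fluor fluorescence.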
The nature of assay [17]: qHTS assay to identify small molecule agonists of the estrogen related receptor signaling pathway with the pleiotropic PPARgamma coactivator (PGC) (AID 1224823). Also: % is scaled to controls: 0 for no effect and ±100 for the full control effect. A digest of the protocol:
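PGC/ERR reporter cells seeded 6 h, then exposed to compounds (23 nL in DMSO) for 18 h at 37 C. One-Glo luciferase luminescence read after 30 min at room temperature.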

Assay [18] has as its target Nuclear receptor ROR-gamma (Homo sapiens) (UniProt P51449). The assay is described as follows: qHTS assay to identify small molecule antagonists of the retinoid-related orphan receptor gamma (ROR-gamma) signaling pathway (AID 1159521). A digest of the protocol:
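Test compounds were applied to Tet-on RORγ CHO cells 2 h ahead of doxycycline hyclate (1 uM final). Luciferase reporter activity was quantified by luminescence after 16 h at 37 C and 5% CO2.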

The nature of assay [19]: qHTS assay to identify small molecule antagonists of the retinoic acid receptor (RAR) signaling pathway (AID 1159552). The essentials:
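Test chemicals and DMSO controls were pin-transferred onto C3RL4 cells a day after seeding; retinol (1 uM final) followed at once. Luminescent reporter output was quantified after 6 hr of co-incubation and 30 min with detection reagent.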

Chain of Retinoic acid receptor RXR-alpha (Homo sapiens) (P19793 whole entry, looked up): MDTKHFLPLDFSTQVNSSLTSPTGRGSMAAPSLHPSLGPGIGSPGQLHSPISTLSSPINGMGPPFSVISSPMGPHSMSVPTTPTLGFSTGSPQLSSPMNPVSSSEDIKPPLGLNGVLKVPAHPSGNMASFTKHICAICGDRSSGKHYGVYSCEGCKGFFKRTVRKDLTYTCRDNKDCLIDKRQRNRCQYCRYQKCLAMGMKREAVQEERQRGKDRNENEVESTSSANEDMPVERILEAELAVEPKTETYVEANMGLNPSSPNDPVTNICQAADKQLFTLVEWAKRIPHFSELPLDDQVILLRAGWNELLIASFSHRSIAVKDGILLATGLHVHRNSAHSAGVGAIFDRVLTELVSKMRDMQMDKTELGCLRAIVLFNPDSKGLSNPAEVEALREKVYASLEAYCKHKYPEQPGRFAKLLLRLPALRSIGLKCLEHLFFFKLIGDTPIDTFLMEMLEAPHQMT

Consider `Cc1nc2ccc(CN(C)c3ccc(C(=O)N[C@@H](CCC(=O)O)C(=O)O)s3)cc2c(=O)[nH]1`, for which the outcome in [1], in assay [2], in assay [3], in assay [4], in [5] and in assay [6] was inactive. Also, the call in [7] and in assay [10] was inactive. Besides, the Potency entry in assay [8], in assay [9] and in [11] was “inactive” throughout.

On to `Clc1cc(Cl)cc(Cl)c1`, for which the compound was classed as inactive in [2], in assay [3], in assay [4], in assay [5], in [6] and in assay [7]. Further, the result in assay [10] was inactive. Further, the Potency entry in [8], in assay [9] and in assay [11] was “inactive” each time.

`Nc1ccncc1N`: the outcome in assay [1], in assay [2], in [3], in assay [4], in [5] and in [6] was inactive. Moreover, the compound was called inactive in assay [7] and in assay [10]. The Potency entry in assay [8], in assay [9] and in assay [11] was “inactive” throughout.

Regarding `CCN(C=O)CC`, the compound was called inactive in [1], in assay [2], in assay [3], in [4], in assay [5] and in [6]. Also, the result in [7] and in [10] was inactive. Moreover, the Potency result in assay [8] was “inactive”. The Potency in assay [9] was 50.3 µM (active).

`Cc1ccc(C(=O)Nc2ccc(S(=O)(=O)O)c3cc(S(=O)(=O)O)cc(S(=O)(=O)O)c23)cc1NC(=O)c1cccc(NC(=O)Nc2cccc(C(=O)Nc3cc(C(=O)Nc4ccc(S(=O)(=O)O)c5cc(S(=O)(=O)O)cc(S(=O)(=O)O)c45)ccc3C)c2)c1`: the result in [1], in assay [2], in assay [3], in assay [4], in [5] and in [6] was inactive. The result in assay [7], in assay [10], in assay [12], in [13], in assay [14] and in [15] was inactive. Further, the compound was called inactive in assay [16] and in assay [17]. Besides, the Potency result in assay [8], in assay [9] and in assay [11] was “inactive” each time.

Regarding `O=[N+]([O-])c1cncn1CCN1CCOCC1`, the compound was called inactive in [2], in [3], in [4], in [5], in assay [6] and in [7]. The call in [10] was inactive. For the same compound, the Potency result in assay [8] and in [9] was “inactive” each time.

As for `C[C@@H]1C[C@H]2[C@@H]3C[C@H](F)C4=CC(=O)C(Cl)=C[C@]4(C)[C@@]3(F)[C@@H](O)C[C@]2(C)[C@@]1(O)C(=O)CO`, the call in assay [1], in assay [2], in [3], in assay [4], in assay [5] and in [7] was inactive. Further, the compound was called inactive in assay [10]. In addition, the Potency entry in assay [18], in assay [8], in assay [9] and in assay [11] was “inactive” throughout.

For `CCCCCCCCCCOc1cc2c(=O)c(C(=O)OCC)c[nH]c2cc1OCC`, the viability change, negative = cytotoxic in [1] was -0.675% [at 6.95 µM]; in assay [6] it was 15.6% [at 6.97 µM]; in assay [11] it was 3.47% [at 8.39 µM]. Further, in assay [2], the activity, negative = cytotoxic is 6.37% [at 6.95 µM]. The results for the activation in [3], in assay [7] and in [8] were 2.24% [at 6.95 µM], 9.42% [at 6.97 µM] and -0.304% [at 6.98 µM], respectively. For the same compound, the activity change, negative = cytotoxicity in assay [4] was -7.49% [at 6.95 µM]; in assay [9], -0.18% [at 6.97 µM]; in [10] it was 1.07% [at 8.39 µM]. In addition, the activity, negative = cytotoxicity in [5] was 2.58% [at 8.39 µM].

Consider `CCOC(=O)COc1cc(-n2ncc(C(F)(F)F)c(C)c2=O)c(F)cc1Cl`, for which the outcome in [2], in assay [3], in [4], in [5], in [7] and in assay [10] was inactive. Besides, the Potency entry in assay [18], in assay [9], in [19] and in [11] was “inactive” each time.

With `Cc1cc(C)c(N=Nc2c(O)c(S(=O)(=O)O)cc3cc(S(=O)(=O)O)ccc23)cc1C`, the viability change, negative = cytotoxic in assay [1] was 8.22% [at 6.95 µM]; in assay [6] it was -9.8% [at 6.97 µM]; in [11] it was -4.92% [at 8.39 µM]. Moreover, the activity, negative = cytotoxic in assay [2] is -2.06% [at 6.95 µM]. Further, the values for the activation in [3], in assay [7] and in assay [8] were -3.13% [at 6.95 µM], 6% [at 6.97 µM] and 2.6% [at 6.98 µM], respectively. The activity change, negative = cytotoxicity in assay [4] was 9.59% [at 6.95 µM]; in [9], -2.64% [at 6.97 µM]; in assay [10] it was 0.446% [at 8.39 µM]. Also, the activity, negative = cytotoxicity in assay [5] was -7.94% [at 8.39 µM].
